Measured values from the supplement of paper PMC10849652.
Of roughly 8,800 targets only a part is listed; those with a hit were picked by preference. About 0.5% of all pairs of compound and target were hits.

How the values were obtained:
Assay in all cases: log2 fold change, soluble protein after heating vs DMSO (PISA); higher = thermal stabilisation; K562 lysate, 10 uM; active = over 0.2 and 3.5 SD of the protein, either way, in both replicates (recomputed)
vemurafenib = compound: CCCS(=O)(=O)Nc1ccc(F)c(C(=O)c2c[nH]c3ncc(-c4ccc(Cl)cc4)cc23)c1F [vemurafenib]
Summary of the method: (§1)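 Soluble protein was defined as the supernatant remaining after 21,000xg for 90 min, following pooling of heated aliquots and adjustment to 0.5% NP-40 at 4°C. Before that, crude K562 extract at 1 mg/mL protein in PBS pH 7.4 with 1 mM MgCl2 was treated with 10 μM compound for 30 min and heated for 3 min across 48°C-58°C. Quantification used TMTpro 16plex LC-MS/MS with channel sums equalised, and values are log-two fold changes in thermal stability relative to solvent controls from duplicates.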

[1] = compound: CCCS(=O)(=O)Nc1ccc(F)c(C(=O)c2c[nH]c3ncc(Cl)cc23)c1F
Summary of the method: as §1

barasertib = compound: CCN(CCCOc1ccc2c(Nc3cc(CC(=O)Nc4cccc(F)c4)[nH]n3)ncnc2c1)CCOP(=O)(O)O [barasertib]
Summary of the method: as §1

[2] = compound: CC[C@@H]1C(=O)N(C)c2cnc(Nc3ccc(C(=O)NC4CCN(C)CC4)cc3OC)nc2N1C1CCCC1
Summary of the method: as §1

volasertib = compound: CC[C@@H]1C(=O)N(C)c2cnc(Nc3ccc(C(=O)N[C@H]4CC[C@H](N5CCN(CC6CC6)CC5)CC4)cc3OC)nc2N1C(C)C [volasertib]
Summary of the method: as §1

[3] = compound: CCn1c(C(=O)N(C2CC2)C2CC2)cc2c3c(ncn3C)c(Nc3cc(C)n(C)n3)nc21
Summary of the method: as §1

[4] = compound: CCn1cc(-c2ccnc3[nH]c(-c4cccc(CN(C)C)c4)cc23)c(-c2ccc(NC(=O)N(C)C)cc2)n1
Summary of the method: as §1

[5] = compound: CN1CCC(CNc2ccc3ncc(-c4cccc(OC(F)(F)F)c4)n3n2)CC1
Summary of the method: as §1

saracatinib = compound: CN1CCN(CCOc2cc(OC3CCOCC3)c3c(Nc4c(Cl)ccc5c4OCO5)ncnc3c2)CC1 [saracatinib]
Summary of the method: as §1

sotrastaurin = compound: CN1CCN(c2nc(C3=C(c4c[nH]c5ccccc45)C(=O)NC3=O)c3ccccc3n2)CC1 [sotrastaurin]
Summary of the method: as §1

alvocidib = compound: CN1CC[C@H](c2c(O)cc(O)c3c(=O)cc(-c4ccccc4Cl)oc23)[C@H](O)C1 [alvocidib]
Summary of the method: as §1

Tubastatin A = compound: CN1CCc2c(c3ccccc3n2Cc2ccc(C(=O)NO)cc2)C1 [Tubastatin A]
Summary of the method: as §1

[6] = compound: CNC(=O)C1=CC=CC=C1NC2=NC(=NC=C2Cl)NC3=C(C=C(C=C3)N4CCOCC4)OC
Summary of the method: as §1

defactinib = compound: CNC(=O)c1ccc(Nc2ncc(C(F)(F)F)c(NCc3nccnc3N(C)S(C)(=O)=O)n2)cc1 [defactinib]
Summary of the method: as §1

[7] = compound: CNc1nc(-c2ccc3c(N)n[nH]c3c2)cc(N2C[C@@H](C(=O)NC3CCCCC3)CC[C@H]2C)n1
Summary of the method: as §1

encorafenib = compound: COC(=O)N[C@@H](C)CNc1nccc(-c2cn(C(C)C)nc2-c2cc(Cl)cc(NS(C)(=O)=O)c2F)n1 [encorafenib]
Summary of the method: as §1

[8] = compound: COC(=O)[C@H](CCSC)NC(=O)C1=C(C=C(C=C1)NC[C@H](CS)N)C2=CC=CC=C2
Summary of the method: as §1

alisertib = compound: COc1cc(Nc2ncc3c(n2)-c2ccc(Cl)cc2C(c2c(F)cccc2OC)=NC3)ccc1C(=O)O [alisertib]
Summary of the method: as §1

[9] = compound: COc1cc2nc(-c3cc(F)ccc3O)nc(N[C@@H]3CNC[C@H]3C(C)(C)O)c2cc1OC
Summary of the method: as §1

gefitinib = compound: COc1cc2ncnc(Nc3ccc(F)c(Cl)c3)c2cc1OCCCN1CCOCC1 [gefitinib]
Summary of the method: as §1

Measured: log2 fold change

EPB41, A0A2R8Y6D0
inactive: vemurafenib -0.019 | [1] -0.004 | barasertib 0.043 | [2] -0.108 | volasertib 0.006 | [3] -0.24 | [4] -0.047 | saracatinib -0.082 | sotrastaurin 0.044 | alvocidib -0.015 | Tubastatin A -0.033 | [6] 0.114 | defactinib 0.098 | [7] -0.178 | encorafenib 0.029 | [8] 0.052 | alisertib 0.165 | [9] -0.014 | gefitinib 0.407
active: [5] 0.594

EXTL2 (UniProt Q9UBQ6)
UniProt Q9UBQ6, sequence (Q9UBQ6 whole entry, looked up): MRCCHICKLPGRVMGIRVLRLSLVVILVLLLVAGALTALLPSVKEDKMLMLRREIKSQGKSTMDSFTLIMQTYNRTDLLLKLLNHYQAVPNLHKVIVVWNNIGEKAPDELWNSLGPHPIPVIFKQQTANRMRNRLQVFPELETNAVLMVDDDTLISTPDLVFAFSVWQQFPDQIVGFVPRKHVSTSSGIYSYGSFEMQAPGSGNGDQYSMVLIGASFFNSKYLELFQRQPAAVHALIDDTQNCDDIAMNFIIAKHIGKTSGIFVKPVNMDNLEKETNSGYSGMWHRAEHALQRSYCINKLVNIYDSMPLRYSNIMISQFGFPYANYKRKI
inactive: vemurafenib -0.052 | [1] 0.066 | barasertib 0.057 | [2] -0.13 | volasertib 0.019 | [3] 0.03 | [4] -0.198 | [5] 0.078 | saracatinib -0.017 | sotrastaurin -0.026 | alvocidib -0.016 | Tubastatin A 0 | [6] 0.009 | defactinib 0.037 | [7] 0.104 | encorafenib 0.168 | [8] -0.048 | alisertib -0.021 | [9] -0.005 | gefitinib -0.111

EPN2 (UniProt O95208)
UniProt O95208, sequence (O95208 whole entry, looked up): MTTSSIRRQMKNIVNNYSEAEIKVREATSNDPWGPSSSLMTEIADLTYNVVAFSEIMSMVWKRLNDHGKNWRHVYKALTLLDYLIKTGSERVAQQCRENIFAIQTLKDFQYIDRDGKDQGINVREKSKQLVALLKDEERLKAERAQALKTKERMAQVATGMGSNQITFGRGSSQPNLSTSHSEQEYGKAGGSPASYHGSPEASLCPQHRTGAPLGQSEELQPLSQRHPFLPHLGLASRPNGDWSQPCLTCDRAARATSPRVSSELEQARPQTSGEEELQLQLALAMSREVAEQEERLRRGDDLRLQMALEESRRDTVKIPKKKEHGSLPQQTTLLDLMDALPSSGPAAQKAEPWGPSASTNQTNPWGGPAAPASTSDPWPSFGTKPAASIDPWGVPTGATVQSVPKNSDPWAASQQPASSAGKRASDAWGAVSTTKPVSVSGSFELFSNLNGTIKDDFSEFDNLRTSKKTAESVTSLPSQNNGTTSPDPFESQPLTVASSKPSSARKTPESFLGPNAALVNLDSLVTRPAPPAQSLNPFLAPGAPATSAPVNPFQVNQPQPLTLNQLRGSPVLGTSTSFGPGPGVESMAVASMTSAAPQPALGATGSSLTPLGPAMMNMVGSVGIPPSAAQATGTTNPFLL
active: [4] -0.417
inactive: vemurafenib 0.019 | [1] 0.027 | barasertib 0.043 | [2] 0.044 | volasertib 0.016 | [3] -0.002 | [5] 0.08 | saracatinib 0.004 | sotrastaurin 0.002 | alvocidib -0.079 | Tubastatin A -0.008 | [6] 0.001 | defactinib 0.005 | [7] 0.009 | encorafenib 0.016 | [8] -0.051 | alisertib 0.002 | [9] 0.03 | gefitinib -0.014

EIF2B3 (UniProt Q9NR50)
inactive: vemurafenib 0.013 | [1] 0.021 | barasertib -0.008 | [2] -0.028 | volasertib -0.02 | [3] 0.044 | [5] -0.111 | saracatinib 0.005 | sotrastaurin -0.003 | alvocidib 0.071 | Tubastatin A -0.103 | [6] -0.009 | defactinib 0.008 | [7] -0.012 | encorafenib -0.007 | [8] 0.057 | alisertib -0.016 | [9] -0.007 | gefitinib -0.041
active: [4] 0.287

ELAVL1 isoform 2 (UniProt Q15717)
inactive: vemurafenib 0.035 | [1] 0.024 | barasertib -0.013 | [2] -0.03 | volasertib -0.029 | [3] 0.035 | [4] 0.013 | [5] -0.083 | saracatinib -0.001 | sotrastaurin 0.024 | alvocidib 0.013 | Tubastatin A -0.187 | [6] 0.05 | defactinib -0.005 | [7] -0.011 | encorafenib 0.018 | [8] 0.166 | alisertib 0.019 | [9] -0.002 | gefitinib 0.048

GDPD1 (UniProt Q8N9F7)
UniProt Q8N9F7, sequence (Q8N9F7 whole entry, looked up): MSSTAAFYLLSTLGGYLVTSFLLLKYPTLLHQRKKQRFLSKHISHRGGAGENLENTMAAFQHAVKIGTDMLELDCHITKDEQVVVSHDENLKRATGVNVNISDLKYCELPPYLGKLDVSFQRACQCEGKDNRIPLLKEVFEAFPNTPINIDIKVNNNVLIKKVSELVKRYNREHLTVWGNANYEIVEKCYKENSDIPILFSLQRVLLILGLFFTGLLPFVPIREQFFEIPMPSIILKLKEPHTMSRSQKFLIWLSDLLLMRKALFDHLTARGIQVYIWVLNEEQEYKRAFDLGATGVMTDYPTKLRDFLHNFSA
inactive: vemurafenib 0.116 | [1] 0.055 | barasertib -0.005 | [2] 0.041 | volasertib -0.008 | [3] 0.004 | [4] 0.074 | [5] -0.032 | saracatinib -0.023 | sotrastaurin 0.005 | alvocidib 0 | Tubastatin A -0.023 | [6] 0.006 | defactinib -0.03 | [7] 0.046 | encorafenib 0.059 | alisertib -0.018 | [9] -0.027 | gefitinib -0.035
active: [8] -0.272

FAM114A2 (UniProt Q9NRY5)
inactive: vemurafenib 0.054 | [1] 0.049 | barasertib 0.086 | [2] 0.131 | volasertib -0.013 | [3] 0.014 | [4] 0.049 | [5] -0.039 | saracatinib 0.03 | sotrastaurin 0.033 | alvocidib 0.021 | Tubastatin A 0.134 | [6] 0 | defactinib 0.032 | [7] 0.037 | encorafenib 0.219 | [8] 0.027 | alisertib 0.127 | [9] 0.118 | gefitinib 0.073

FBXO9 (UniProt Q9UK97)
UniProt Q9UK97, sequence (Q9UK97 whole entry, looked up): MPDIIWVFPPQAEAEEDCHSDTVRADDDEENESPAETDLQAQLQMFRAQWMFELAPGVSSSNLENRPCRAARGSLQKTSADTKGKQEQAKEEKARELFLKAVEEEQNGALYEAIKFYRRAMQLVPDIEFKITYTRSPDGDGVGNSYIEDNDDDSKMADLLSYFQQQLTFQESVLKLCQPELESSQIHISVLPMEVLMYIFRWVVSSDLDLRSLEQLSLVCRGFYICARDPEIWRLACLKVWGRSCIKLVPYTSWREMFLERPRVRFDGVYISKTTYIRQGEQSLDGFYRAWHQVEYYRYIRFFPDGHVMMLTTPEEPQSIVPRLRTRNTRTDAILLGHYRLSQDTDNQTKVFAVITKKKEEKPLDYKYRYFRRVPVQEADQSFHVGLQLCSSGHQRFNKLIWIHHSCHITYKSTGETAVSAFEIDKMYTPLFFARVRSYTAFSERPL
active: [9] -0.402
inactive: vemurafenib -0.025 | [1] 0.007 | barasertib 0.116 | [2] 0.135 | volasertib -0.012 | [3] -0.015 | [4] 0.049 | [5] -0.083 | saracatinib -0.013 | sotrastaurin 0.021 | alvocidib 0.099 | Tubastatin A -0.006 | [6] -0.015 | defactinib 0.104 | [7] 0.037 | encorafenib 0.078 | [8] -0.042 | alisertib -0.011 | gefitinib 0.04

GAPVD1 isoform 6 (UniProt Q14C86)
UniProt Q14C86, sequence (Q14C86 whole entry, looked up): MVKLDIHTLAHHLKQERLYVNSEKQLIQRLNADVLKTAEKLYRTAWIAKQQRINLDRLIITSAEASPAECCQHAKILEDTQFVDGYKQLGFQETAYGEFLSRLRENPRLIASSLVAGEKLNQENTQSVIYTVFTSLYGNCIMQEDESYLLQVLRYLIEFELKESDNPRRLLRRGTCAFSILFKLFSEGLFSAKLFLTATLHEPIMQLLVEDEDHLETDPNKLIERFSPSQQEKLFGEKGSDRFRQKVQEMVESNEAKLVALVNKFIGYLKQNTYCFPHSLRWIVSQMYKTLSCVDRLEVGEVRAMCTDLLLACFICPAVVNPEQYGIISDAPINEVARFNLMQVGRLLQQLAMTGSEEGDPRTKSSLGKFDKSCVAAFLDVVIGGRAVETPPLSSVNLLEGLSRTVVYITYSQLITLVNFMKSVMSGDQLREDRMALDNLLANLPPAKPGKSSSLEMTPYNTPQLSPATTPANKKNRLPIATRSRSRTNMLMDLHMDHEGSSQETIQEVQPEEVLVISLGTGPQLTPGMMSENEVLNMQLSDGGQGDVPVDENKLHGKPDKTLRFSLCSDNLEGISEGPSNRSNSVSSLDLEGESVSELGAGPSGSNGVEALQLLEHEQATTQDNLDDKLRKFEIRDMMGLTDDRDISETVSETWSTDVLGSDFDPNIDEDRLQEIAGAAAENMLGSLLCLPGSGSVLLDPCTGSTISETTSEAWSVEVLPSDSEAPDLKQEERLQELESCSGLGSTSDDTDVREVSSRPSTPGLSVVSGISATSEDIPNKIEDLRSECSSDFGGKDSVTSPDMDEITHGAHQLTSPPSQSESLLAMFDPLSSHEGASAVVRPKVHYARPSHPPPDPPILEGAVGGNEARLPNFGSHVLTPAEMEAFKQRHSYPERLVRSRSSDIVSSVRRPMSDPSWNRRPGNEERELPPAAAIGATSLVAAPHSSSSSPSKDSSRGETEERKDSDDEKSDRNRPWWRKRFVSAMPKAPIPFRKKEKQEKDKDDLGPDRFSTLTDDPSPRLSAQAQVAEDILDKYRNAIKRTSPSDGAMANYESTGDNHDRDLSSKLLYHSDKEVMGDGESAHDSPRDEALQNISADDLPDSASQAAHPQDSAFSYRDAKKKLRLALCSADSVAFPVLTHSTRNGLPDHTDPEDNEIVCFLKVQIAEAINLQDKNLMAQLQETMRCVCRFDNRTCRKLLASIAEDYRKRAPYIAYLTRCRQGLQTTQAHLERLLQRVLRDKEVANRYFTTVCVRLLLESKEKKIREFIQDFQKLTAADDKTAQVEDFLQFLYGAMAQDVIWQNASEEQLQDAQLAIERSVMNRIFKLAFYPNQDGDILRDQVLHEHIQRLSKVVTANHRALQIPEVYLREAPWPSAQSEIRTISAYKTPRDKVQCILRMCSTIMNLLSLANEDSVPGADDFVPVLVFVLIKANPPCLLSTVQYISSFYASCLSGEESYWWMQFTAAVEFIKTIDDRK
inactive: vemurafenib 0.011 | [1] 0.006 | barasertib 0.01 | [2] -0.077 | volasertib -0.036 | [3] 0.027 | [4] 0.046 | [5] -0.083 | saracatinib 0.014 | sotrastaurin 0.012 | alvocidib 0.01 | Tubastatin A -0.112 | [6] 0.015 | defactinib 0.018 | [7] -0.04 | encorafenib 0.014 | [8] 0.097 | alisertib 0.005 | [9] -0.017 | gefitinib -0.012

EPB41 (UniProt P11171)
UniProt P11171, sequence (P11171 whole entry, looked up): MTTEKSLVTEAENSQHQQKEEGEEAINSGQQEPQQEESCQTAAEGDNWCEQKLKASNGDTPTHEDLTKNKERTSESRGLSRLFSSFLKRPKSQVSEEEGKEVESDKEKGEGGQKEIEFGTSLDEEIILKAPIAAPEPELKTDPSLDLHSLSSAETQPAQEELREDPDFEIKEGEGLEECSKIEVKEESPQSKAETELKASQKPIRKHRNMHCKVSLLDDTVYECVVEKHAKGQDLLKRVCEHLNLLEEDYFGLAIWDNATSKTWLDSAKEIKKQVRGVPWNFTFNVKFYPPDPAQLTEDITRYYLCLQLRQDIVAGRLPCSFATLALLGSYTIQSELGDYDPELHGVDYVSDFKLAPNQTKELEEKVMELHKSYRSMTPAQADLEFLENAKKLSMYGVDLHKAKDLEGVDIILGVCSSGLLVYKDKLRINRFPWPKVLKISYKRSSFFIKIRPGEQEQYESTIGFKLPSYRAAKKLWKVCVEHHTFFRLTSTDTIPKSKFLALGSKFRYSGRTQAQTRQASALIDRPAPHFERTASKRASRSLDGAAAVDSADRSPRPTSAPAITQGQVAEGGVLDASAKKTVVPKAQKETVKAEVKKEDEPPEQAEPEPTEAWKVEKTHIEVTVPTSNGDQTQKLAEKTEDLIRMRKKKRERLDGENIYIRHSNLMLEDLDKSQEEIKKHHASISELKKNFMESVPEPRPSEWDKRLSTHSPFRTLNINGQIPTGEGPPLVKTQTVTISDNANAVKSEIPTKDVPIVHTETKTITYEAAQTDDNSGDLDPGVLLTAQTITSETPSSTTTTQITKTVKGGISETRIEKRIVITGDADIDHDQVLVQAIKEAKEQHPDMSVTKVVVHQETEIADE
inactive: vemurafenib -0.051 | [1] 0.005 | barasertib -0.009 | [2] -0.033 | volasertib -0.02 | [3] 0.022 | [4] 0.026 | [5] -0.135 | saracatinib 0.014 | sotrastaurin 0.026 | alvocidib 0.044 | Tubastatin A -0.02 | [6] 0.011 | defactinib 0.015 | [7] -0.067 | encorafenib 0.01 | [8] -0.001 | alisertib 0.02 | [9] -0.036 | gefitinib 0.007

FDFT1 (UniProt P37268)
UniProt P37268, sequence (P37268 whole entry, looked up): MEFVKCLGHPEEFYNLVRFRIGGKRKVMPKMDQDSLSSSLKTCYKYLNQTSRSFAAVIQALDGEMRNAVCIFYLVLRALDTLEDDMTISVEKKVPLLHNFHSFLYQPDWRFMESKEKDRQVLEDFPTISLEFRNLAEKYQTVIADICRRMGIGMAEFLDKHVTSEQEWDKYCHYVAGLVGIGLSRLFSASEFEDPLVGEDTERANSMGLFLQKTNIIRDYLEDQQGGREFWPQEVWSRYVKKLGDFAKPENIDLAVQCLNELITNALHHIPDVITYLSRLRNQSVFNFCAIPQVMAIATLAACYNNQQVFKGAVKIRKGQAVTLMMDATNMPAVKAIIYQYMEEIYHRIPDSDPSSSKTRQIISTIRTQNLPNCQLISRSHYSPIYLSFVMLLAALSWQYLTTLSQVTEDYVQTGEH
inactive: vemurafenib -0.012 | [1] 0.111 | barasertib 0.023 | [2] 0.005 | volasertib -0.069 | [3] 0.01 | [4] -0.047 | [5] -0.022 | saracatinib -0.019 | alvocidib 0.002 | Tubastatin A -0.037 | [6] -0.033 | defactinib -0.048 | [7] -0.018 | encorafenib 0.047 | [8] -0.155 | alisertib 0.068 | [9] 0.018 | gefitinib 0.016
active: sotrastaurin 0.437

GABPB1 (UniProt Q06547)
UniProt Q06547, sequence (Q06547 whole entry, looked up): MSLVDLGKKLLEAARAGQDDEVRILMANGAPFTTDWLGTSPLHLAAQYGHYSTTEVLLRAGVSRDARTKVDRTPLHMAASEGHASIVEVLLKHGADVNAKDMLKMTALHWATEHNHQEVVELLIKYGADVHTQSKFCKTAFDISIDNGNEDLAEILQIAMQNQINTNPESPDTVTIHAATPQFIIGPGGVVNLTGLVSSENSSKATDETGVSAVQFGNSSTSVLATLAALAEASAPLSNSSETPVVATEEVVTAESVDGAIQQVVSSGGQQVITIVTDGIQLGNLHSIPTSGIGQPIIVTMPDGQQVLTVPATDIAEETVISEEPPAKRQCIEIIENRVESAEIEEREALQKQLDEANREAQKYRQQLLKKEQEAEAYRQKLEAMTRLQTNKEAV
inactive: vemurafenib -0.05 | [1] 0.01 | barasertib 0.014 | [2] -0.024 | volasertib 0.025 | [3] 0.006 | [4] 0.193 | [5] -0.199 | saracatinib 0.057 | sotrastaurin 0.023 | alvocidib 0.181 | Tubastatin A -0.001 | [6] -0.028 | defactinib 0.005 | [7] 0 | encorafenib 0.036 | [8] 0.097 | alisertib -0.016 | [9] -0.043 | gefitinib 0.024

EEF1A1P5 (UniProt Q5VTE0)
inactive: vemurafenib 0.022 | [1] 0.002 | barasertib -0.017 | [2] 0.004 | volasertib -0.022 | [3] -0.031 | [4] -0.105 | [5] 0.073 | saracatinib -0.021 | sotrastaurin 0.025 | alvocidib -0.022 | Tubastatin A -0.065 | [6] -0.021 | defactinib -0.015 | [7] -0.218 | encorafenib -0.027 | [8] 0.127 | alisertib 0.023 | [9] 0.009 | gefitinib 0

ELF2 (UniProt Q15723)
inactive: vemurafenib -0.022 | [1] -0.056 | barasertib -0.123 | [2] 0.005 | volasertib 0.042 | [3] 0.031 | [4] 0.086 | [5] -0.078 | saracatinib -0.023 | sotrastaurin -0.004 | alvocidib 0.023 | Tubastatin A 0.016 | [6] 0.024 | defactinib -0.013 | [7] -0.062 | encorafenib 0.028 | [8] 0.038 | alisertib -0.101 | [9] -0.06 | gefitinib 0.047

G6PD isoform 2 (UniProt P11413)
inactive: vemurafenib 0.003 | [1] 0.008 | barasertib -0.029 | [2] -0.02 | volasertib -0.061 | [3] 0.016 | [4] 0.063 | [5] -0.04 | saracatinib 0.032 | sotrastaurin -0.017 | alvocidib 0.029 | Tubastatin A -0.068 | [6] 0.013 | defactinib 0.031 | [7] 0.009 | encorafenib -0.025 | [8] 0.145 | alisertib 0.021 | [9] -0.017 | gefitinib -0.023

FANCI (UniProt Q9NVI1)
inactive: vemurafenib 0.018 | [1] 0.021 | barasertib 0.045 | [2] -0.028 | volasertib -0.053 | [3] 0.031 | [4] 0.021 | [5] -0.119 | saracatinib 0.017 | sotrastaurin 0.02 | alvocidib 0.063 | Tubastatin A -0.097 | [6] 0.014 | defactinib 0.01 | [7] -0.036 | encorafenib 0.002 | [8] 0.052 | alisertib 0 | [9] 0.01 | gefitinib -0.002
